# Peg3 promoter: inhibitors of Peg3 promoter; 360,000 tested, 1.7% active; HeLa PEG-Prom luciferase reporter, luminescence, overnight; inhibition, % at 20 µM;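 active = inhibition of at least 50% at 20 µM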
# KKLEB cytotox: CF airway cell cytotoxicity counter-screen | activity change (cytotoxicity), % at 5 µM | 360,000 tested, 0.36% active | KKLEB CF airway cells viability, ATPlite luminescence, overnight; hits give low values; cells stimulated with P. aeruginosa culture filtrate | AID 602141;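 active = corrected activity change at or below -50% at 5 µM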
# B2AR ag: agonists of human beta-2 adrenergic receptor inducing internalization; P07550; Am2.2-beta2AR cells, FAP receptor internalization, flow cytometry; 340,000 tested, 0.43% active; AID 504454; response, % (test concentration not listed);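 active = response above a set limit, near 3 SD of response in nonfluorescent compounds, cut at about 42% in these data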
# Target sequence (P07550 whole entry, looked up): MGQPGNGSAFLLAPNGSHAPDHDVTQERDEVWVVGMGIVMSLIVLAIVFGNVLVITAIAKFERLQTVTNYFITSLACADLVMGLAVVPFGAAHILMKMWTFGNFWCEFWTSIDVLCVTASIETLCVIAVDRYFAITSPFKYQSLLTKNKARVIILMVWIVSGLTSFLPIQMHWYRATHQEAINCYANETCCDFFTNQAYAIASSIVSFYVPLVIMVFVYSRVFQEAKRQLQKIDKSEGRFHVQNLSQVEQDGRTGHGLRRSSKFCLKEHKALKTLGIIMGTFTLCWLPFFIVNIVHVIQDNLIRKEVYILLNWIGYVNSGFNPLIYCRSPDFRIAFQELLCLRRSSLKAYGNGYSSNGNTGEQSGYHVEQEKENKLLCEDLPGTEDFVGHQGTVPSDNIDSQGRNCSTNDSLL
# CF NFkB block: inhibitors of cystic fibrosis induced NF-kB; KKLEB NF-kB-GFP reporter, PAF-induced, GFP fluorescence overnight; inhibition, % at 5 µM; 360,000 tested, 0.86% active;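 active = at least 50% inhibition at 5 µM, scaled per plate between neutral and stimulator controls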;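 also: PAF is a Pseudomonas aeruginosa culture filtrate used as stimulus; plate controls were PAF-stimulated DMSO wells for no effect and unstimulated DMSO wells for full effect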
# TRPM1 prom inh: MITF TRPM1 promoter inhibition in SK-MEL-5 cells; SK-MEL-5 TRPM1 promoter luciferase, 24 h; inhibition, % at 12.5 µM; 330,000 tested, 0.83% active; AID 488899;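 active = mean inhibition across replicates of 60% or more, whatever share of single replicates reaches that level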
# HIF-2a inh: HIF-2a inhibition. 360,000 tested, 0.72% active. inhibition, % at 18.8 µM. AID 624352. 786-0 RCC cells HIF-2a reporter, luciferase luminescence, overnight;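 active = inhibition of the luminescence signal of 40% or more relative to plate controls, in a single-dose primary screen at 18.75 µM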
# Active calls of the source: *; / = no result shown; ! = not active in a repeat. Sampled rows, rich in hits. Any-hit rate of the full collection: about 2.8%.
SMILES,Peg3 promoter,KKLEB cytotox,B2AR ag,CF NFkB block,TRPM1 prom inh,HIF-2a inh
CC(C)c1ccc(NC(=O)Nc2nc(C(N)c3ccccc3)cs2)cc1 (stereo unspecified),109.7*,-42.8,/,12.2,/,4.9
CC(C)(C)OC(=O)Nc1ccccc1-n1nnnc1C(C(=O)c1ccccc1)N1CCN(c2ccccn2)CC1 (stereo unspecified),/,/,/,/,/,-21.7
O=C(N/N=C/c1ccc([N+](=O)[O-])o1)c1ccc(O)cc1,-28.1,-4.2,10.1,22.4,87.2*,-57.6
CC(CNC(=O)CC[C@H]1O[C@@H](n2cnc3c(NC(=O)c4ccccc4)ncnc32)[C@H](O)[C@@H]1O)c1ccccc1 (stereo partly specified),-6.1,0.6,/,-17.9,/,-7.6
O=C(CSc1ccccc1)Nc1ccc(-c2nc3ccccc3[nH]2)cc1,-196.0,-11.9,-9.2,7.1,-44.4,-125.1
CCC(CO)Nc1ccn2nc(-c3cccc(Cl)c3)cc2n1 (stereo unspecified),-313.4,5.4,/,-31.9,/,-316.4
COc1cccc(C(O)c2ncc(-c3ccc(C(F)(F)F)cc3)[nH]2)c1 (stereo unspecified),12.6,-0.6,/,-21.2,/,-3.0
Cc1cn([C@H]2C[C@H](O)[C@@H](CNC/C=C/c3ccccc3[N+](=O)[O-])O2)c(=O)[nH]c1=O,23.2,-4.5,/,23.3,/,21.7
Cc1cc(C)c(S(=O)(=O)N2CCN(C(=O)CC(C)n3nc(C)nc3C)CC2)c(C)c1 (stereo unspecified),11.8,8.4,/,-17.5,/,9.9
CN(C)CCN1C(=O)c2cccc3cc([N+](=O)[O-])cc(c23)C1=O,97.2*,-14.4,-3.2,-146.4,84.4*,46.2*
O=C(O)c1cccc(N2C(=O)/C(=C/c3ccc([N+](=O)[O-])cc3)C=C2c2ccccc2)c1,53.2*,4.2,-3.4,4.0,9.6,56.6*
C=CC[C@H](CC(=O)N[C@H](CO)Cc1ccccc1)C(=O)N[C@@H](COC(=O)[C@@H](CC=C)CC(=O)OC(C)(C)C)Cc1c[nH]c2ccccc12,62.6*,9.3,5.8,2.5,-7.7,7.2
C=CCC[C@H](Cc1ccc(F)cc1)C(=O)OC[C@@H](Cc1c[nH]c2ccccc12)NC(=O)[C@H](CC=C)CC(=O)N(CCO)Cc1ccccc1,64.5*,-12.0,12.6,14.3,16.9,-10.2
C=CCC[C@@H](Cc1ccc(F)cc1)C(=O)OC[C@@H](Cc1c[nH]c2ccccc12)NC(=O)[C@H](CC=C)CC(=O)N(CCO)Cc1ccccc1,52.3*,-1.6,3.6,27.2,10.0,5.7
O=[N+]([O-])c1ccc(-c2ccc(/C=N/Nc3nc(N4CCCCC4)nc(N4CCCCC4)n3)o2)cc1,13.6,-6.7,-218.5,-16.8,-11.1,-2.6
O=C1NC(=S)S/C1=C\c1cc2ccccc2nc1N1CCCCC1,38.3,-37.6,9.1,54.9*,12.0,-52.6
COc1ccccc1S(=O)(=O)N(C)C[C@H]1OCc2cnnn2CCCC(=O)N([C@@H](C)CO)C[C@@H]1C,-11.1,-6.2,/,-14.1,/,-2.5
COc1ccc(-c2csc(NC(=O)c3ccc(OCC(=O)N4CCOCC4)c(OC)c3)n2)cc1OC,92.2*,-6.9,30.2,-7.3,57.0,14.8
COc1cccc(OCc2ccc(Cn3nc(NC(=O)NCCc4ccc(OC)c(OC)c4)c4ccccc43)cc2)c1,17.4,-6.6,/,-4.7,/,-0.9
CC1=CC(C)(C)N2C(=O)C(=O)c3cc(OC(=O)c4ccco4)cc1c32,0.3,-14.7,14.5,63.9*,-1.9,22.1
Cn1cnnc1SCc1ccc(C(=O)N=Nc2c(O)n(C)c3ccccc23)cc1,-13.1,7.5,100.1*,-22.5,-0.1,-22.7
Cc1ccc2c(c1)C1(SC(C)C(=O)N1c1ccc(Cl)cc1)C(=O)N2 (stereo unspecified),24.9,-9.6,/,4.4,/,23.6
Cc1cc(C)cc(NC(=O)/C(C#N)=C/c2cn(CC(=O)NCc3ccco3)c3ccccc23)c1,74.5*,-71.8*,3.6,69.8*,83.9*,14.0
O=C(/C=C/c1ccc(S(=O)(=O)N2CCOCC2)cc1)N1CCN(c2ccccc2)CC1,66.3*,-0.3,-4.1,10.7,6.8,13.7
NC(Cc1ccccc1)c1csc(Nc2nncc3ccccc23)n1 (stereo unspecified),95.8*,-8.3,/,23.1,/,-24.6
SMILES,Peg3 promoter,KKLEB cytotox,B2AR ag,CF NFkB block,TRPM1 prom inh,HIF-2a inh
Cc1ccc(NC(=O)/C(C#N)=C/c2cn(CC(=O)NCc3ccco3)c3ccccc23)cc1C,36.0,1.1,-6.9,17.7,12.5,7.6
Cc1cc(C)c2nc(N(CCCN(C)C)C(=O)c3ccc4c(c3)OCCO4)sc2c1,97.7*,-17.0,18.8,25.9,-17.4,-43.1
C=CC[C@H](CC(=O)N(CCO)Cc1ccccc1)C(=O)N[C@@H](COC(=O)[C@@H](CC=C)Cc1ccc(F)cc1)Cc1c[nH]c2ccccc12,60.2*,7.3,-1.7,7.4,0.5,-36.9
CCCCNC(=O)C1(C)CCCCN1C(=O)c1cc(C#N)cs1 (stereo unspecified),5.7,11.7,/,-13.9,/,4.0
COc1ccc(/C=N/NC(=S)Nc2cccc(C(=O)O)c2)cc1,-68.0,-3.7,-2.2,6.3,10.0,-31.8
CCCCCCn1cc(CN2CC(N3CCN(C4CCN(C)CC4)CC3)CS2(=O)=O)nn1 (stereo unspecified),/,/,/,/,/,8.0
O=C(N/N=C/c1ccc(O)c2ncccc12)c1cccc(Br)c1,8.4,-11.8,3.8,31.8,65.1*,0.0
Cc1ccc2ccc3cccnc3c2n1,-29.4,1.9,-4.5,-38.0,17.3,-96.5
Nc1cc(=O)[nH]c(SCCSc2ccccc2F)n1,21.7,2.4,9.0,-9.9,52.2,-13.9
N#Cc1ccc(C(=O)N2CCCCC2c2cc(C(=O)Nc3ccc4c(c3)OCO4)no2)cc1 (stereo unspecified),0.5,4.9,/,-13.3,/,-8.9
COc1ccc(Cl)cc1-c1cc(C(=O)NCc2ccccc2)[nH]n1,9.4,1.8,/,-43.3,/,21.4
CN(Cc1cc(Cl)cc(Cl)c1)CC(C(=O)c1ccccc1)c1ccccc1 (stereo unspecified),25.6,-2.5,-1.9,8.1,83.5*,38.5
C=CCn1cc(CN2CCC(C(=O)Nc3cccc(-c4cccc(Cl)c4)c3)CC2)c(C)n1,-109.3,-7.0,22.4,15.3,74.9*,9.4
Cc1ccccc1OCc1nc2ccccc2c(=O)n1/N=C/c1cn[nH]c1-c1ccc(Br)cc1,61.4*,-11.6,14.5,30.8,-16.8,-5.3
COc1ccc(-c2cc(-c3ccc(O)cc3)nc(N)c2C#N)cc1,-9.8,-6.9,0.9,-9.6,3.2,-18.3
CCCCN1C(=O)C(CC(=O)NCc2ccco2)CC(C(=O)N(C(C)C)C(C)C)=C1C (stereo unspecified),4.6,14.5,/,-11.4,/,9.5
COc1ccc([C@H]2/C=C\CN(C(=O)CC(C)(C)C)[C@@H](C)C(=O)N2Cc2ccc(F)cc2)cc1,20.9,-18.4,-7.6,19.6,-5.9,6.0
O=C1CCCCCCC(=O)[C@H](O)C[C@H](c2ccccc2)O1,/,/,/,/,/,-1.3

# Compound activity deposited in PubChem BioAssay by several laboratories.
